PubChem BioAssay (NCI)
The panel holds about 83,000 compounds, 20% with a hit somewhere; the sample as a whole holds those more often.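 Cell lines were cultured in 96-well plates, exposed to a single compound concentration, and assessed for percent growth 48 hours later.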 Values without a mark were called inactive. Activity calls are given as the source filed them. The calls were made as follows: active = growth percent below 10; inactive = the rest.

test system: BT-549 breast; test: NCI-60 one-dose screen, 48 h (100 = growth as untreated, 0 = no growth, -100 = all killed); settings: 10 µM unless noted

Row | SMILES | growth
1 | CNC(=O)c1cc(Oc2ccc3nc(NC(=O)Nc4ccc(F)cc4F)sc3c2)ccn1 | 100%
2 | CCOC(=O)c1c2c(n3ccc(NC(=O)CCN4CCCC4)cc13)C(=O)c1ncccc1C2=O | -73.8% (active)
3 | CNC(=O)c1cc(Oc2ccc3nc(NC(=O)c4cc(C(F)(F)F)cc(C(F)(F)F)c4)sc3c2)ccn1 | 11.4%
4 | CC(=O)CC(=O)c1ccccc1.[Cu+2] | 114%
5 | O=c1c2cccc3c(N4CCOCC4)ccc(c32)c2nc3ccccc3n12 | 93.8%
6 | CN(C)C(=O)OCc1ccc2c(Cl)cc(Cl)c(O)c2n1 | 60.3%
7 | COc1ccc(-c2ccc(-c3ccc(C(=N)N)nc3)s2)cc1 | 84%
8 | CN1CCN(c2ccc(Nc3ncc4[nH]c(=O)n(Cc5ccccc5N)c4n3)cc2)CC1 | 97.8%
9 | NC(=N\N=C/c1ccc(Cl)cc1Cl)/C(N)=N\N=C/c1ccc(Cl)cc1Cl | 111%
10 | C=C1C(=O)O[C@H]2[C@H]1CC/C(COC(=O)NCc1ccc(Cn3c(=O)sn(CCCC)c3=O)cc1)=C\CC[C@@]1(C)O[C@@H]21 | 53.3%
11 | FC(F)(F)c1cccc(-c2nnn(Cc3cc(-c4cccc(Cl)c4)no3)n2)c1 | 97.7%
12 | O=C(c1ccc(F)cc1)C1CCN(CCn2c(=O)[nH]c3ccccc3c2=O)CC1 | 107%
13 | Cc1ccc(C2(C)NC(=O)N(CC(=O)Nc3cccc(C)c3)C2=O)cc1 (stereo not given) | 90.9%
14 | COc1ccc(C(=O)C2OC3=C(C(=O)CC(C)(C)C3)C2c2cccc(Oc3ccccc3)c2)cc1 (stereo not given) | 92.1%
15 | CC1(C)C2=C(C(=O)N1Cc1ccccc1)C(c1ccco1)N(C(=O)C1CCC1)CCN2 (stereo not given) | 106%
16 | COc1ccc(Nc2nccc(Nc3ccc4[nH]ncc4c3)n2)cc1 | 44.2%
17 | Cc1nn(-c2ccccc2)c(Oc2ccccc2)c1/C=N/NC(=O)Cn1c(=O)sc2ccccc21 | 25.6%
18 | CCN1C(=O)N(CC)C2C1NC(=S)N2/N=C/C=C/c1cccs1 (stereo not given) | 24.1%
19 | O=C(Nc1ncc(Cc2ccc(Cl)cc2)s1)c1ccc2c(c1)OCCO2 | 38.1%
20 | C#Cc1ccc(NC(=O)Cc2ccc(/C=C/C(=O)c3nccn3C)cc2)cc1 | 71.2%

Row | SMILES | growth
21 | CN(C)CCOc1nc2c3cc([N+](=O)[O-])ccc3nn2c2ccccc12 | 69.6%
22 | CCN(CC)CCCC(Nc1c2ccc(Cl)cc2nc2ccc(OC)cc12)c1ccncc1 (stereo not given) | 94.6%
23 | CCOC(=O)c1cnc2sc(-c3ccc(OC)cc3)nc2c1Cl | 107%
24 | COc1ccc2c(O)cc3c(c2c1)[C@H](CCl)CN3C(=O)c1cc2cc(NC(=O)CCN3CCOCC3)ccc2[se]1 | -72.8% (active)
25 | Oc1ccc(Cc2ccc(O)c3ncccc23)c2cccnc12 | 29.4%
26 | CO[C@]12C=C/C(=C(/C(=O)OCc3cccnc3)C(=O)CCCCCCCC[C@]3(OC)C=C/C(=C(/C(=O)OCc4cccnc4)C(=O)CCCCCCCC1)O3)O2 | -67.8% (active)
27 | CC(C)=CCC[C@](C)(O)C1CC[C@]2(C)[C@@H]1CC[C@@H]1[C@@]3(C)CC/C(=N\OCCC#N)C(C)(C)[C@@H]3CC[C@]12C (stereo not given in full) | 102%
28 | Cn1cc(-c2ccc3c(Nc4cccc(NC(=O)Nc5cccc(F)c5)c4)ncnc3c2)cn1 | 47.4%
29 | O=c1oc2ccccc2cc1-c1nn(-c2ccccc2)cc1/C=N/Nc1nc(-c2ccccc2)c(N=Nc2ccccc2)s1 | 61.8%
30 | CCCNNC(=O)c1ccc(CNC(=O)/C=C/c2ccccc2)cc1 | 77.2% [2.5 µM]
31 | C=C(CNCCO)[C@@H]1CC[C@]2(CO)CC[C@]3(C)[C@H](CC[C@@H]4[C@@]5(C)CCC(NCCO)C(C)(C)[C@@H]5CC[C@]43C)[C@@H]12 (stereo not given in full) | 78.9%
32 | COc1cccc(-c2cc(-c3ccc(Nc4nc(Nc5ccc(Cl)cc5)nc(Nc5ccc(Cl)cc5)n4)cc3)nc(N)c2C#N)c1 | -30.1% (active)
33 | CC(C)C(=O)Nc1ncc(C(=O)NCCN(Cc2ccccc2)C(=O)c2ccc(S(=O)(=O)Nc3ccccc3)cc2)s1 | 89.2%
34 | CN1CCN(Cc2ccc(NC(=O)c3cncc(C#Cc4cnc(N)c5ccc(C#N)cc45)c3)cc2C(F)(F)F)CC1 | 37.3%
35 | COc1ccc2c(c1)c(-c1nc(-c3cn(C)c4ccncc34)cs1)cn2C | 91.2%
36 | O=C(OCC(O)(CO)C(=O)NC12CC3CC(CC(C3)C1)C2)c1ccc(Cl)cc1 (stereo not given) | 102%
37 | Cn1ccnc1C(=O)/C=C/c1ccc(CC(=O)Nc2cc(F)c(F)c(F)c2)cc1 | 16.3%
38 | Cc1ccc(Nc2cc(N)nc(N)n2)cc1 | 113%
39 | Cc1nc2ccccc2c(/C=C/c2ccc(Cl)cc2)c1C(=O)/C=C/c1ccccc1 | 26.7%
40 | NS(=O)(=O)Oc1cccc(-c2nc3sccn3c2-c2ccccc2)c1 | 54%
